# Measured values from PubChem BioAssay (NCATS).
# Records with an inconclusive call do not appear. Calls of active or inactive are those of the source. Calls come from the whole dose curve; as a rule, active = well fitted cell-killing curve with a large enough effect; inconclusive = small, poorly fitted or top-dose-only effect, or effect the other way; inactive = no such curve, though single readings can be large or run the other way.
# Experiment: Quantitative High-Throughput drug screen in 47 multiple myeloma cell lines against the NCATS MIPE library collection: MM1S_ATCC cell viability assay (AID 1918980); note: nearly all actives have a fitted effect of over 45% in size;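 for viability (% of control): 100% = wells with DMSO only and 0% = wells with media only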
# Settings: MM1S myeloma viability, CellTiter-Glo ATP luminescence, 48 h; series mostly up to 45.8 µM; viability (% of control): at the top concentration
# Procedure, shortened: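 Cells were exposed to library compounds for 48 hours, after which ATP was measured by CellTiter-Glo. Signal was taken as median relative luminescence units.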
# Potency is the fitted concentration of half-maximal effect.
SMILES,Potency,viability (% of control)
CCOC(=O)N1CCN([N+]([O-])=NOc2cc(ON=[N+]([O-])N3CCN(C(=O)OCC)CC3)c([N+](=O)[O-])cc2[N+](=O)[O-])CC1,9.35 µM (active),
O=C(CC12CC3CC(CC(C3)C1)C2)Nc1cccc2nc(NCCNCCO)ccc12,8.33 µM (active),
CN[C@@H]1CN(c2ccc3c(=O)c(C(=O)O)cn(-c4nccs4)c3n2)C[C@@H]1OC,0.257 µM (active),
C[C@@H]1O[C@@H](O[C@H]2CC[C@@]3(C)[C@H](CC[C@@H]4[C@H]3C[C@@H](O)[C@]3(C)[C@@H](C5=CC(=O)OC5)CC[C@]43O)C2)C[C@H](O)[C@@H]1O[C@H]1C[C@H](O)[C@H](O[C@H]2C[C@H](O)[C@@H](O)[C@@H](C)O2)[C@H](C)O1 (stereo in doubt),0.34 µM (active),
CNC1CCC(N(Cc2cccc(-c3ccncc3)c2)C(=O)c2sc3ccccc3c2Cl)CC1 (centres undefined),20.9 µM (active),
NS(=O)(=O)c1cc(Cl)c(Cl)c(S(N)(=O)=O)c1,,125% (inactive)
CC[C@H](C)C(=O)O[C@H]1C[C@H](O)C=C2C=C[C@H](C)[C@H](CC[C@@H](O)C[C@@H](O)CC(=O)O)[C@H]21,,128% (inactive)
CC[C@H](NC(=O)[C@H](C)NC)C(=O)N1C[C@@H](O)C[C@H]1Cc1c(-c2[nH]c3cc(F)ccc3c2C[C@H]2C[C@H](O)CN2C(=O)[C@H](CC)NC(=O)[C@H](C)NC)[nH]c2cc(F)ccc12,3.32 µM (active),
NC1(C(=O)N[C@@H](CCO)c2ccc(Cl)cc2)CCN(c2ncnc3[nH]ccc23)CC1,0.0833 µM (active),
